Assay outcomes deposited in PubChem by Small Molecule Screening Facility, UW Madison.
RMI-FANCM inh – blocks RMI1/RMI2 complex binding to FANCM MM2 peptide; AID 1159607; Fluorescence polarization, RMI core complex with F-MM2 peptide; active compounds read low; 70,000 tested, 0.58% active; FP signal (polarization) at 33 µM; in the data active = FP signal below about 40
The depositor's hits bear a star. This excerpt belongs to a sample that is enriched for hits.

For CC(C)N1CCc2c(sc(NC(=O)c3ccnn3C)c2-c2nc3ccccc3s2)C1 the results were RMI-FANCM inh -7*.
For CCOC(=O)c1cc(C#N)c(SCC(=O)Nc2ccc(C(C)=O)cc2)[nH]c1=O the results were RMI-FANCM inh 55.
`CCN1C(=O)C2CC(C)=C(C)CC2C1=O` (stereo unspecified) gave RMI-FANCM inh 29*.
Screening Cc1nnc(SCC(=O)Nc2ccccc2F)s1 returned RMI-FANCM inh 69.
`COCC(=O)N1CCCc2ccc(NS(=O)(=O)Cc3cccc(C)c3)cc21` gave RMI-FANCM inh 73.
Screening O=C(c1ccc2c(c1)OCCO2)N1CCCCC1 returned RMI-FANCM inh -20*.
`CCOC(=O)N1CCc2c(sc(NC(=O)c3ccc(Br)s3)c2-c2nc3ccccc3s2)C1` gave RMI-FANCM inh 6*.
`O=C(Nc1ccc(-c2nc3cccnc3s2)cc1)c1ccco1` gave RMI-FANCM inh 155.
For CCOC(=O)c1oc2ccccc2c1NC(=O)C1CCN(S(C)(=O)=O)CC1 the results were RMI-FANCM inh 68.
`CCOc1ccc(-c2[nH]ncc2Oc2cccc(OC)c2)c(O)c1` gave RMI-FANCM inh 59.
Screening Cc1oc(-c2cccc(Cl)c2)nc1CSc1nc2ccccc2c(=O)n1C returned RMI-FANCM inh 60.
COc1cccc2cc(C(=O)Nc3nnc(Cc4cccs4)o3)oc12 was read as RMI-FANCM inh 70.
For Nc1nc2[nH]c(=O)cnc2c(=O)[nH]1 the results were RMI-FANCM inh 50.
For CCCN1CCCc2cc(CCNS(=O)(=O)c3ccc(Br)cc3)ccc21 the results were RMI-FANCM inh 139.
`CCOC(=O)c1ccc(N=Cc2cc(Cl)cc(Cl)c2O)cc1` gave RMI-FANCM inh 24*.
O=C(Nc1ccc(-c2ccc(N3CCOCC3)nn2)cc1)Nc1ccc2c(c1)OCO2 was read as RMI-FANCM inh 113.
Screening Cc1ccc(OCCN2CCN(c3c4c(c(C#N)c5nc6ccccc6n35)CCCC4)CC2)cc1 returned RMI-FANCM inh 62.
For COc1ccc(-c2ccc(S(=O)(=O)Nc3ccccc3OC)cc2)cc1 the results were RMI-FANCM inh 59.
Screening N#CCCSc1ccccc1N=Cc1cc(Cl)cc(Cl)c1O returned RMI-FANCM inh 33*.
`CC1(C)S[C@@H]2[C@H](NC(=O)Cc3ccccc3)C(=O)N2[C@H]1C(=O)O` gave RMI-FANCM inh 63.
Screening CN1CCCN(C(c2ccccc2)c2ccc(Cl)cc2)CC1 (stereo unspecified) returned RMI-FANCM inh -4*.
O=C(NCCc1ccc(Cl)cc1)C(=O)Nc1ccc(F)c(F)c1 was read as RMI-FANCM inh 78.
CC(C)c1cc(NS(=O)(=O)c2ccccc2)c(O)c(C(C)C)c1 was read as RMI-FANCM inh 60.
O=C(NCCCN1CCN(c2ccccc2)CC1)c1ccc(C(F)(F)F)cc1 was read as RMI-FANCM inh 63.
Cc1nc2ccc(NC(=O)C(C)Oc3ccc4c(c3)OCO4)cc2c(=O)n1-c1ccccc1 (stereo unspecified) was read as RMI-FANCM inh 64.
`CSc1ncc(C#N)c2nc(-c3ccc(N(C)C)cc3)nn12` gave RMI-FANCM inh -1*.
For O=C(Nc1ncc(Cc2ccc(Cl)c(C(F)(F)F)c2)s1)c1ccc2snnc2c1 the results were RMI-FANCM inh 60.
For Cn1c(=O)[nH]c(=O)c2c1nc(N1CCN(Cc3ccc(F)cc3)CC1)n2Cc1cccc2ccccc12 the results were RMI-FANCM inh 55.
N#Cc1c(N2C(=O)CC(Sc3ccccc3C(=O)O)C2=O)sc2c1CCCC2 (stereo unspecified) was read as RMI-FANCM inh 62.
`Cc1cc(O)c2c(c1)Cc1cccc(O)c1C2=O` gave RMI-FANCM inh -15*.
`CCc1nnc(C2CCN(C(=O)Nc3ccc(C)cc3)CC2)s1` gave RMI-FANCM inh 61.
Cc1c(C(=O)C(=O)NCCCN2CCCC2=O)c2ccccc2n1C was read as RMI-FANCM inh 59.
Screening Cc1nnc(-c2cc3ccccc3n2CC(=O)N2CCc3ccccc32)o1 returned RMI-FANCM inh 54.
CCSc1nnc(NC(=O)CSc2ncnc3c2cnn3-c2ccccc2)s1 was read as RMI-FANCM inh 55.
`CC1(C)CC2C1CCC1(C)OC2(C)CCC1O` (stereo unspecified) gave RMI-FANCM inh -8*.
Screening CS(=O)(=O)Nc1ccc2c(c1)N(C(=O)c1ccco1)CC2 returned RMI-FANCM inh 67.
Screening CCOC(=O)N1CCc2c(sc(NC(=O)c3cccc(C)c3)c2C(N)=O)C1 returned RMI-FANCM inh 65.
For O=C(Cn1cnc2ccccc21)N1CCOCC1 the results were RMI-FANCM inh 58.
`c1ccc(-c2csc(-c3ccc(-c4ccccn4)s3)n2)cc1` gave RMI-FANCM inh 71.
`O=C(Nc1cnc2ccccc2c1)C1CCN(c2ccc(-c3ccco3)nn2)CC1` gave RMI-FANCM inh 26*.
Screening COc1ccc(/C=N\Nc2nc(-c3cccs3)cs2)cc1 returned RMI-FANCM inh 61.
O=C(NCCc1c[nH]c2ccccc12)C(=O)Nc1ccc(F)c([N+](=O)[O-])c1 was read as RMI-FANCM inh 52.
Screening Cc1ncc(CO)c2c1Oc1[nH]c(-c3ccc(F)cc3)nc(=S)c1C2 returned RMI-FANCM inh 61.
CSc1sc(C#N)c(C)c1-c1ccn(S(=O)(=O)c2ccc(Cl)cc2)n1 was read as RMI-FANCM inh 56.
COc1ccc(OC)c(S(=O)(=O)N2CCN(c3ccc4nncn4n3)CC2)c1 was read as RMI-FANCM inh 70.
Cc1ccc(S(=O)(=O)N(C)C)cc1 was read as RMI-FANCM inh 56.
`Cc1cc(NC(=O)C(C)(C)Oc2ccc(Cl)cc2)nc2c1c(=O)oc1ccccc12` gave RMI-FANCM inh 75.
For Cc1ccc(-c2nn(-c3ccccc3)cc2/C=C2\SC(=S)NC2=O)cc1F the results were RMI-FANCM inh 74.
Screening CS(=O)(=O)c1ncc(Br)c(C(=O)O)n1 returned RMI-FANCM inh 55.
Screening Cc1cccc(C(=O)Nc2ccc3c(c2)N(CCC(C)C)C(=O)C(C)(C)CO3)c1 returned RMI-FANCM inh 74.
For CC(C(=O)O)N1C(=O)/C(=C/C=C/c2ccco2)SC1=S (stereo unspecified) the results were RMI-FANCM inh 82.
For O=S(=O)(Nc1nc2ccccc2[nH]1)c1ccc(F)cc1 the results were RMI-FANCM inh 122.
Cc1cc2cc(CNC(=O)c3ccccc3F)ccc2n1C was read as RMI-FANCM inh 58.
Screening CCCN1CCCc2cc(CCNC(=O)Cc3ccc(F)cc3)ccc21 returned RMI-FANCM inh 28*.
Screening CCOC(=O)c1cc2cc(Cl)ccc2o1 returned RMI-FANCM inh 53.
For Cc1ccccc1N1C(=O)c2cccc3c(C(=O)O)ccc(c23)C1=O the results were RMI-FANCM inh 60.
Screening N#Cc1cc2ccccc2oc1=O returned RMI-FANCM inh 60.
Screening CCOCCn1c(=NC(=O)c2ccnn2CC)sc2cc(OC)c(OC)cc21 returned RMI-FANCM inh 67.
